# Assay results reported in PubChem BioAssay (NCATS).
# Results filed as inconclusive are left out. Where a call stands in place of a potency, no number is given. Active and inactive are the calls of the source. Calls follow the shape of the dose curve; as a rule, active = well fitted cell-killing curve with a large enough effect; inconclusive = small, poorly fitted or top-dose-only effect; inactive = flat fitted curve, though single readings scatter.
# Assay: Cell Viability - LYMP1-003 - Assay at 24 hr (AID 963)
# Conditions: LYMP1-003 lymphoblastoid cell viability; series mostly up to 92.2 µM
# Summary of the method: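 Concentration-response qHTS: ATP loss measured by CellTiter-Glo luminescence after 24 h compound exposure at 37 C. Cells were LYMP1-003 human lymphoblastoid, 2500 per well. AC50 derived via standard Hill equation modeling.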
# Potency is read from the fitted curve at half-maximal effect.
row,Compound,Potency
1,O=[N+]([O-])c1cc([N+](=O)[O-])c2ccccc2c1,inactive
2,CN(C)NC(=O)CCC(=O)O,inactive
3,CCOP(=O)(NC(C)C)Oc1ccc(SC)c(C)c1 (stereo unspecified),inactive
4,O=[N+]([O-])c1c2ccccc2cc2ccccc12,inactive
5,O=[N+]([O-])c1c(Cl)c(Cl)cc(Cl)c1Cl,inactive
6,O=S(=O)(c1ccc(Cl)cc1)c1ccc(Cl)cc1,inactive
7,COc1ccc(C(c2ccc(OC)cc2)C(Cl)(Cl)Cl)cc1,inactive
8,CC(C)(O)C(=O)Nc1ccc([N+](=O)[O-])c(C(F)(F)F)c1,inactive
9,Nc1ccc(Sc2ccc(N)cc2)cc1,inactive
10,Cc1cc(O)ccc1Cl,inactive
11,CCCCCCCCc1ccc(O)cc1,inactive
12,O=C(O)C(Cl)Cl,inactive
13,Nc1ccc(Cl)cc1N,inactive
14,COC(C)(C)CCCC(C)C/C=C/C(C)=C/C(=O)OC(C)C (stereo unspecified),inactive
15,c1cc2ccc3cccc4ccc(c1)c2c34,inactive
16,Nc1ccc([N+](=O)[O-])cc1,inactive
17,CCOCCOC(C)=O,inactive
18,CC(=O)[O][Hg][c]1ccccc1,3160 nM (active)
19,CCCCC(CC)COC(=O)c1ccccc1C(=O)OCC(CC)CCCC (stereo unspecified),inactive
20,C=CC(=O)NCNC(=O)C=C,inactive
21,OCCCBr,inactive
22,C1CCC(NC2CCCCC2)CC1,inactive
23,O=C(O)COc1ccccc1,inactive
24,CN(C)[C@@H]1C(=O)C(C(N)=O)=C(O)[C@@]2(O)C(=O)C3=C(O)c4c(O)cccc4[C@@](C)(O)[C@H]3[C@H](O)[C@@H]12,inactive
25,Nc1ccc(Cl)cc1,inactive
26,CCCCOC(=O)c1ccccc1C(=O)OCc1ccccc1,inactive

# Assay: Cell Viability - LYMP1-003 - Assay at 40 hr (AID 964); also: nearly all actives have a fitted effect of over 60% in size
# Conditions: LYMP1-003 lymphoblastoid viability; series mostly up to 92.2 µM
# Summary of the method: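 Viability is taken as cellular ATP, read by CellTiter-Glo luminescence after 40 h of compound exposure at 37 C. Cells: human lymphoblastoid line LYMP1-003 at 2500/well; AC50 values derived by Hill-equation fitting of concentration-response data.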
row,Compound,Potency
1,O=[N+]([O-])c1cc([N+](=O)[O-])c2ccccc2c1,inactive
2,CN(C)NC(=O)CCC(=O)O,inactive
3,CCOP(=O)(NC(C)C)Oc1ccc(SC)c(C)c1 (stereo unspecified),inactive
4,O=[N+]([O-])c1c2ccccc2cc2ccccc12,inactive
5,O=[N+]([O-])c1c(Cl)c(Cl)cc(Cl)c1Cl,inactive
6,O=S(=O)(c1ccc(Cl)cc1)c1ccc(Cl)cc1,inactive
7,COc1ccc(C(c2ccc(OC)cc2)C(Cl)(Cl)Cl)cc1,inactive
8,CC(C)(O)C(=O)Nc1ccc([N+](=O)[O-])c(C(F)(F)F)c1,inactive
9,Nc1ccc(Sc2ccc(N)cc2)cc1,inactive
10,Cc1cc(O)ccc1Cl,inactive
11,O=C(O)C(Cl)Cl,inactive
12,Nc1ccc(Cl)cc1N,inactive
13,COC(C)(C)CCCC(C)C/C=C/C(C)=C/C(=O)OC(C)C (stereo unspecified),inactive
14,c1cc2ccc3cccc4ccc(c1)c2c34,inactive
15,Nc1ccc([N+](=O)[O-])cc1,inactive
16,CCOCCOC(C)=O,inactive
17,CC(=O)[O][Hg][c]1ccccc1,1580 nM (active)
18,CCCCC(CC)COC(=O)c1ccccc1C(=O)OCC(CC)CCCC (stereo unspecified),inactive
19,C=CC(=O)NCNC(=O)C=C,inactive
20,OCCCBr,inactive
21,C1CCC(NC2CCCCC2)CC1,inactive
22,O=C(O)COc1ccccc1,inactive
23,CN(C)[C@@H]1C(=O)C(C(N)=O)=C(O)[C@@]2(O)C(=O)C3=C(O)c4c(O)cccc4[C@@](C)(O)[C@H]3[C@H](O)[C@@H]12,inactive
24,Nc1ccc(Cl)cc1,inactive
25,CCCCOC(=O)c1ccccc1C(=O)OCc1ccccc1,inactive
